“And” between values parts separate entries of the source, which are not always exact repeats. Equal entries are not always repeated. Out of some 16,000 compounds screened, about 5,800 (36%) were called active. About 23% were inconclusive and are not listed. Calls follow the shape of the dose curve; as a rule, active = well fitted curve in the direction sought with a large enough effect; inconclusive = small, poorly fitted or top-dose-only effect, or effect the other way; inactive = no such curve, though single readings can be large or run the other way. The list shows a part of the results. More than one record can exist for a structure, and the calls need not agree.
% is scaled to controls: 0 for no effect and ±100 for the full control effect.

Sequence of Cytochrome P450 2C19 (Homo sapiens) (P33261 whole entry, looked up): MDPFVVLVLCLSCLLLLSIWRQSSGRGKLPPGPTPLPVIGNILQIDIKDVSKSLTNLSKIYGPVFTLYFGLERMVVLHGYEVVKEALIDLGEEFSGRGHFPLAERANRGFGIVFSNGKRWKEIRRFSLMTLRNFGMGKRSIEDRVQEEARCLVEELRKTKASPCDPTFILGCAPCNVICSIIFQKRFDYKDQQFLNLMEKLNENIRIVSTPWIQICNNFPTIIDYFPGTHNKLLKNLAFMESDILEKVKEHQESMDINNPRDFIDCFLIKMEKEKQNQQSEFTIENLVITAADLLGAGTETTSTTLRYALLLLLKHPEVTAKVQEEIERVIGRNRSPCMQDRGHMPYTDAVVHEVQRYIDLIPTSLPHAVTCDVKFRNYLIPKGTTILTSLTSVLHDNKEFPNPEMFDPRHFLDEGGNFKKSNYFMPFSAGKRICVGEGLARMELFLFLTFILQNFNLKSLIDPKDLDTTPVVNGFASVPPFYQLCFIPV

This assay has as its target Cytochrome P450 2C19 (Homo sapiens) (UniProt P33261). The experiment in a line: Cytochrome panel assay with activity outcomes. The conditions noted are these: recombinant CYP, pro-luciferin dealkylation, luminescence, p450-cyp2c19; series mostly up to 57.1 µM; activity, negative = inhibition: at the top concentration.
With `O=C(O)[C@H]1CCN1`, the “activity, negative = inhibition” value was -2.64% (inactive).
On the same count and under the same terms, the figure for `CC[C@H](CO)NC(=O)[C@@H]1C=C2c3cccc4c3c(cn4C)C[C@@H]2N(C)C1` is -2.92% (inactive).
By AC50 is commonly meant the concentration at which the activity in the assay is half-maximal. Consider `COc1ccc(CNC(=O)/C=C\c2ccc3[nH]cc(CCN(C)C)c3c2)cc1`, for which the “activity, negative = inhibition” value is -39.5% (inactive).
As for `COc1cc2c(cc1OC)[C@@]13CCN4CC5=CCO[C@H](CC(=O)O)[C@@H]([C@H]1N2)[C@H]5C[C@H]43`, the “activity, negative = inhibition” value is -11.9% [at 11.4 µM] (inactive).
On the same count and under the same terms, the figure for `CN1C(=O)c2ccccc2Sc2ccc(C(=O)N3CCC4(CC3)OCCO4)cc21` is -9.78% (inactive).
For `C[C@@H](Cc1cccc(C(F)(F)F)c1)NCCCc1ccccc1`, the half-maximal activity concentration (AC50) was 1.26 µM (active).
Take `C[C@H]1CC[C@@]2(NC1)O[C@@H]1C[C@@H]3[C@@H]4CC=C5C[C@@H](O)CC[C@]5(C)[C@@H]4CC[C@]3(C)[C@H]1[C@@H]2C`: the “activity, negative = inhibition” value is 15.9% [at 11.4 µM] (inactive).
Take `CN1[C@@H]2CC[C@H]1CC(OC(=O)c1cc(Cl)cc(Cl)c1)C2` (stereo partly specified): the “activity, negative = inhibition” value is -36.3% (inactive).
In the case of `Cc1cccc([C@H](C)c2cnc[nH]2)c1C`, the AC50 was 5.01 µM (active).
Still for that read-out and setting: next, `C/C(=N\OC(=O)NC(C)C)c1sc(-c2ccccc2)nc1C`: 10 µM (active).
With `O=c1[nH]oc2c1CCNC2`, the AC50 entry was “inactive”.
On to `O=[As](O)(O)c1ccc(N=Nc2ccc(O)cc2)cc1`, for which the “activity, negative = inhibition” value was -12.7% [at 11.4 µM] (inactive).
In the case of `C[C@](N)(CCP(=O)(O)O)C(=O)O`, the “activity, negative = inhibition” value is -26.4% (inactive).
With `O=C(Oc1ccccc1)N1CCC2(CCN(Cc3ccccc3)CC2)CC1`, the “activity, negative = inhibition” value is -9.29% (inactive).
In the case of `Oc1ccc(CCNCc2cc3c(cc2Br)OCO3)cc1`, the AC50 was 5.01 µM (active).
As to `N=C1c2ccccc2CN1NC(=O)c1ccc(Cl)cc1`, the “activity, negative = inhibition” value is 1.92% (inactive).
The same measure, in the same setting: the figure for `O=C(O)[C@@H]1C[C@H]1[C@@H](NP(=O)(c1ccccc1)c1ccccc1)c1ccccc1` is -13.7% (inactive).
Still for that read-out and setting: the figure for `CC[C@H](C)C(=O)O[C@@H]1[C@H](O)[C@@H]2[C@H](CN3C[C@@H](C)CC[C@@H]3[C@@]2(C)O)[C@@H]2C[C@@]34O[C@@]5(O)[C@@H](OC(=O)[C@](C)(O)CC)CC[C@@]3(C)[C@H]5[C@H](OC(C)=O)[C@@H](OC(C)=O)[C@H]4[C@]12O` is 14.3% [at 25.6 µM] (inactive).
Take `COc1ccc2c(c1OC)CN1CCc3cc4c(cc3[C@H]1C2)OCO4`: the AC50 is 1.26 µM (active).
Consider `CNC(C)(C)Cc1ccccc1`, for which the activity, negative = inhibition is 31.5% [at 25.6 µM] (inactive).
For the molecule `CC(C)CN1CCC2(CC1)CCN(C(=O)Oc1ccccc1)CC2`, the “activity, negative = inhibition” value was -17.2% (inactive).
In the case of `CN(C(=O)Cc1ccc(Cl)c(Cl)c1)[C@H](CN1CCCC1)c1ccccc1`, the half-maximal activity concentration (AC50) is 0.316 µM (active).
In the case of `O=C(C[C@H](c1ccccc1)c1c(O)c2ccccc2oc1=O)c1ccccc1`, the “activity, negative = inhibition” value is -17.3% [at 11.4 µM] (inactive).
For `CC(C)c1ccc(C(O)(C(=O)O)c2ccc(C(C)C)cc2)cc1`, the “activity, negative = inhibition” value was 21.5% [at 11.4 µM] (inactive).
Turning to `CCCCC/C=C\C/C=C\C/C=C\C/C=C\CCCC(=O)NCC(=O)O`, the “activity, negative = inhibition” value was -19% (inactive).
Still for that read-out and setting: next, `CCCCCCCCCCCCCC(=O)O[C@H]1[C@@H](C)[C@@]2(O)[C@@H](C=C(CO)C[C@]3(O)C(=O)C(C)=C[C@@H]23)C2C(C)(C)[C@]21OC(C)=O` (stereo partly specified): -27% (inactive); `CO[C@H]1C=C2CCN(C)[C@@H]2[C@@H]2c3cc4c(cc3C(=O)O[C@H]21)OCO4`: -44.6% [at 25.6 µM] (inactive).
For the molecule `Cc1cc(Cc2cc(C)c(N)cc2N)c(N)cc1N`, the activity, negative = inhibition was -42.7% [at 11.4 µM] (inactive).
On the same count and under the same terms, next, `COc1cc2c(cc1OC)[C@H](C)NCC2`: -21.2% [at 25.6 µM] (inactive).
Take `N[C@@H]1C=CC=C(C(=O)O)C1`: the “activity, negative = inhibition” value was 26.3% (inactive).
Take `CCCCCCCCCOc1ccc2[nH]cc(CCN)c2c1`: the AC50 was 10 µM (active).
In the case of `O=C(Nc1ccccc1)N1CCCC2(CCN(C(=O)Oc3ccccc3)CC2)C1`, the “activity, negative = inhibition” value was -18.6% (inactive).
On the same count and under the same terms, next, `CC1(C)CCC(C)(C)c2c1ccc(O)c2Cc1c(O)ccc2c1C(C)(C)CCC2(C)C`: -38.9% [at 11.4 µM] (inactive); `C[C@H]1C(=O)O[C@@H]2CCN3CC=C(COC(=O)[C@@](C)(O)[C@@]1(C)O)[C@H]23`: 5.72% [at 25.6 µM] (inactive).
For `C=C1CC[C@H](O)C/C1=C/C=C1\CCC[C@]2(C)[C@H]1CC[C@H]2[C@@H](C)CCCC(C)C`, the activity, negative = inhibition is -6.46% [at 25.6 µM] (inactive).
In the case of `CC1(C)N=C(N)N=C(N)N1c1cccc(C(=O)Nc2ccc(S(=O)(=O)F)cc2)c1`, the activity, negative = inhibition is 25.1% [at 11.4 µM] (inactive).
In the case of `CCOC(=O)Cn1cc(C(=O)c2ccccc2F)c2ccccc21`, the AC50 was 3.55 µM (active).
Take `NC(=O)COc1c(F)cc(SCCNS(=O)(=O)c2ccccc2)cc1F`: the “activity, negative = inhibition” value was -23.1% (inactive).
For `O=C(c1ccco1)N1CCC[C@@]2(CCN(Cc3ccncc3)C2)C1`, the AC50 is 2.51 µM (active).
In the case of `C[C@@H]1O[C@@H](O[C@H]2C[C@@H](O)[C@]3(CO)[C@@H]4[C@@H](O)C[C@]5(C)[C@H](C6=CC(=O)OC6)CC[C@@]5(O)[C@H]4CC[C@@]3(O)C2)[C@H](O)[C@H](O)[C@@H]1O`, the “activity, negative = inhibition” value is -5.19% (inactive).
Regarding `Clc1cnc(Oc2ccc(Oc3ncc(Cl)cc3Cl)cc2)c(Cl)c1`, the “activity, negative = inhibition” value is -18.5% (inactive).
As for `C[C@@H](Cc1ccc(OCC(=O)O)cc1)NC[C@H](O)c1cccc(Cl)c1`, the AC50 entry was “inactive and 5.01 µM (active)”.
Regarding `C=CCN1C[C@H](C)N([C@H](c2ccc(C(=O)N(CC)CC)cc2)c2cccc(OC)c2)C[C@H]1C`, the “activity, negative = inhibition” value is -46.3% (inactive).
For the molecule `Fc1ccccc1CCNCc1cccc(Cl)c1Cl`, the AC50 is 0.631 µM (active).
Take `CCC(=O)Nc1ccc(N2CCN(CC)CC2)c(Cl)c1`: the “activity, negative = inhibition” value was -6.94% (inactive).
Regarding `c1ccc2c(c1)[I+]c1ccccc1-2`, the AC50 was 501 nM (active) and 63.1 nM (active).

These data come from PubChem BioAssay AID1851 (National Center for Advancing Translational Sciences (NCATS), 2009).
